# CYP2C19 act: increases human CYP2C19 enzyme activity. P33261. recombinant CYP2C19, luciferin-H EGE luminescence; active compounds read high; 0 = fully inhibited enzyme, 1 = untreated enzyme. activation factor at 5 µM. 96,000 tested, under 10 active. AID 1025;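 active = activation factor of at least 2 at 5 µM in the primary screen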;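 note: 0 = wells with 2.5 mM tranylcypromine and 1 = vehicle-only wells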
# F-actin modifier: modifiers of cytoskeleton assembly. HUVEC TNFa F-actin phalloidin imaging, high content. inhibition, % at 2 µM. 0.18% of 91,000 active. AID 836;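 active = inhibition above the batch mean plus 3 SD and confirmed as a hit by visual image inspection, cut at about 30% in these data, passing the limit was not always enough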
# E-sel TNF inh: TNF alpha driven E-selectin expression inhibition | inhibition, % at 2 µM | HUVEC TNFa-induced E-selectin immunofluorescence, high content | 0.71% of 120,000 active | AID 1246;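 active = inhibition above the batch mean plus 3 SD, and confirmed as a hit on visual image review, cut at about 43% in these data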;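 note: 0% = TNF-stimulated DMSO wells and 100% = unstimulated control wells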
# CYP2C9 inhib: blocks human cytochrome P450 2C9; P11712; CYP2C9 Supersomes, luciferin-H conversion, luminescence; inhibition, % at 5 µM; 20% of 96,000 active; AID 777;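 active = blocking of liver enzyme CYP2C9 beyond about 50% at 5 µM, limit read from the data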
# Target sequence (P11712 whole entry, looked up): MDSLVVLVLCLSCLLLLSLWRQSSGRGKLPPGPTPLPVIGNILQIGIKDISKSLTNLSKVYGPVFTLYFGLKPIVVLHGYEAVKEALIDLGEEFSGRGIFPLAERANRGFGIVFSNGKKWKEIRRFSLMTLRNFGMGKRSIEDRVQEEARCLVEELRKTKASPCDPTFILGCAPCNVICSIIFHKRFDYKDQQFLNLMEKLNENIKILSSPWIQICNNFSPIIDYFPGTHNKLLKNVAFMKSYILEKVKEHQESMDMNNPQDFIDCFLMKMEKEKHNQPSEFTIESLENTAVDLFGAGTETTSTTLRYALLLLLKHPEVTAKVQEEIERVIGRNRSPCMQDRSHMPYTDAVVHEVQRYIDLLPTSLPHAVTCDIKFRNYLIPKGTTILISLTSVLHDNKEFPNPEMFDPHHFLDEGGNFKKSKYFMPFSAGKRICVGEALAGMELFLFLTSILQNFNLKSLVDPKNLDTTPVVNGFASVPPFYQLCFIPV
# CYP2C9 act: CYP2C9 (human) activation | AID 1024 | recombinant CYP2C9, luciferin-H conversion, luminescence; active compounds read high; factor 1 = untreated enzyme, 0 = blocked | activation factor at 5 µM | 1.4% of 96,000 active | P11712;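 active = activation factor of 2 or more for CYP2C9 at a 5 µM dose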;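 note: 0 = sulfaphenazole-blocked wells and 1 = vehicle-only wells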
# CYP2C19 inh: blocks human cytochrome P450 2C19. P33261. CYP2C19 Supersomes, luciferin-H EGE luminescence, 30 min. inhibition, % at 5 µM. 21% of 96,000 active;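 active = CYP2C19 inhibition above a set limit at 5 µM in the primary screen, cut at about 50% in these data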;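 note: plate controls were negative control wells for no effect and 2.5 mM tranylcypromine positive control for full effect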
# * = called active by the depositor; nt = no result given. A selection: hits, their analogues and other compounds. The true share with any hit is near 22%.
SMILES,CYP2C19 act,F-actin modifier,E-sel TNF inh,CYP2C9 inhib,CYP2C9 act,CYP2C19 inh
CC(C)Sc1nc2ccccc2n1CC(N)=O,1,8,nt,-12,1.1,-3
CCN(CC)S(=O)(=O)c1cccc(-c2nnc(SCC(=O)NC3CCCCCCC3)n2N)c1,0.5,12,12,79*,0.2,52*
CC1CCCCN1c1nnc(NC(=O)c2cc(-c3ccc(Br)cc3)on2)s1 (stereo not drawn),0.8,-14,nt,62*,0.4,16
CCc1nc2ccccc2c(=O)n1NCCc1ccccc1,nt,nt,-4,nt,nt,nt
Cc1cc(C(=O)COC(=O)c2ccccc2O)c(C)n1Cc1cccs1,0.4,-25,-8,49,0.5,57*
CCc1c(O)nc2sc3ccccc3n2c1=O,1.1,-7,-47,1,1,-7
CCC(CC)=C(C#N)C(=O)NC1CCCCC1,nt,nt,-7,nt,nt,nt
COC(=O)C1C(=O)c2c([nH]c(C(=O)OC3CCCC3C)c2C)CC1C (stereo not drawn),0.9,nt,-4,56*,0.4,9
CSCCC(NC(=O)c1ccco1)C(=O)OCC(=O)Nc1sccc1C#N (stereo not drawn),0.4,-13,2,78*,0.2,55*
Cc1c(/C=N/n2cnnc2)c2ccccc2n1CCOc1ccccc1,0.2,6,nt,45,0.5,79*
COc1ccc(Br)cc1C(=O)Nc1cccc(NC(=O)c2ccco2)c1,0.1,-29,0,13,0.9,88*
CC(CC(=O)Nc1cc([N+](=O)[O-])ccc1Cl)c1ccccc1 (stereo not drawn),0.5,18,-5,7,0.9,51*
c1ccc(COc2ccc(OCCn3cncn3)cc2)cc1,0.1,-2,-12,96*,0,92*
O=C(CSc1nc(C2CC2)nc2ccccc12)N1c2ccccc2Sc2ccccc21,0.6,12,24,97*,0,44
c1ccc2c(-c3nnc(SCc4cn5ccccc5n4)o3)c[nH]c2c1,0.3,-2,32,61*,0.4,67*
Cc1cc(NC(=O)CSc2nnc(-c3ccccc3)o2)no1,nt,nt,-51,nt,nt,nt
Cc1cccc(-c2nsc(SCC(=O)NCc3ccc4c(c3)OCO4)n2)c1,nt,nt,-21,nt,nt,nt
NS(=O)(=O)c1ccc(NCC2COc3ccccc3O2)c([N+](=O)[O-])c1 (stereo not drawn),nt,nt,-13,nt,nt,nt
Cc1cc(C)nc(NS(=O)(=O)c2ccc(NC(=O)c3cccs3)cc2)n1,0.8,-9,2,44,0.6,16
Cc1ccc(C(C(=O)NC2CCCCC2)N(Cc2ccco2)C(=O)Cn2cnc3ccccc32)cc1 (stereo not drawn),nt,2,-10,nt,nt,nt
O=C(CSc1n[nH]c(=O)n1C1CC1)Nc1cc(Cl)ccc1Oc1ccccc1,0.4,-30,2,83*,0.2,59*
CCOC(=O)N1CCN(C(=O)c2cccn3c(=O)c4cc(Br)ccc4nc23)CC1,nt,nt,1,nt,nt,nt
COc1ccc(N=C2SC(CC(=O)Nc3ccccc3)C(=O)N2CCc2ccccn2)cc1 (stereo not drawn),nt,nt,13,nt,nt,nt
O=S(=O)(c1ccccc1)c1nc(-c2ccco2)oc1NCc1ccco1,0.5,-11,-1,29,0.7,47
Cc1ccc(-c2nc3cnccn3c2Nc2ccccc2)o1,0.2,-1,nt,76*,0.2,83*
SMILES,CYP2C19 act,F-actin modifier,E-sel TNF inh,CYP2C9 inhib,CYP2C9 act,CYP2C19 inh
Cc1ccc(-c2nc3cnccn3c2Nc2ccc3c(c2)OCO3)o1,0,nt,-3,82*,0.2,97*
COc1ccc(COC(=O)c2ccc(N3CCCC3=O)cc2)cc1F,0.5,35,nt,61*,0.4,45
CC1Cc2ccccc2N1S(=O)(=O)c1cccc(C(=O)NCCCO)c1 (stereo not drawn),0.5,-9,nt,36,0.6,52*
Cc1nc2ccc(S(=O)(=O)NCC(=O)N3CCc4ccccc43)cc2s1,0.8,23,nt,-66,1.7,18
CCOC(=O)c1c(NC(=O)CCN2C(=O)c3cccc([N+](=O)[O-])c3C2=O)sc(C(=O)OC(C)C)c1C,nt,nt,17,nt,nt,nt
CN(C)S(=O)(=O)N1CCc2ccccc21,0.8,7,-27,-130,2.3*,17
Nc1nc(Nc2ccccc2Br)nc(C(F)(F)F)n1,0.5,nt,-22,54*,0.5,46
Cc1ccc(/C=c2\sc3n(c2=O)CN(c2cccc(Br)c2)CN=3)o1,1,-8,62*,28,0.7,-4
COc1ccc(NC(=O)CNc2cccc(C#N)c2)cc1Cl,0.5,3,nt,17,0.8,48
CC(C)(C)CC(=O)NC(=S)Nc1ccccc1C(F)(F)F,0.6,5,3,52*,0.5,41
O=C(Cn1c(SCC(=O)N2CCCc3ccccc32)nc2ccccc21)N1CCCC1,nt,2,18,nt,nt,nt
CCOC(=O)Cc1csc(NC(=O)COc2ccc(N(C)S(=O)(=O)c3cccs3)cc2)n1,0,nt,14,95*,0.1,96*
O=C1Nc2ccc(S(=O)(=O)N3CCCCCC3)c3cccc1c23,0.2,-4,-6,43,0.6,79*
COc1ccc(C2C3C(=O)N(Cc4ccccc4)C(=O)C3ON2c2ccccc2)c(OC)c1OC (stereo not drawn),0.8,-12,nt,49,0.5,21
Cc1ccc(S(=O)(=O)N(CC(=O)N2CCCCCC2)c2ccccc2)cc1,0.9,nt,3,32,0.7,12
COc1ccc(N2CC(C(=O)Nc3cc(C)on3)CC2=O)cc1 (stereo not drawn),1.2,-2,-44,-4,1,-23
CN1CCN(C(c2ccc(F)cc2)c2nnnn2Cc2cccs2)CC1 (stereo not drawn),0.8,nt,57*,-8,1.1,21
O=S(=O)(c1ccc2c(c1)OCCO2)N1CCN(Cc2ccc3c(c2)OCO3)CC1,0.1,8,-5,89*,0.1,94*
COc1ccccc1C1CN=NC12CCCc1ccccc1C2=O (stereo not drawn),0.3,21,2,51*,0.5,71*
O=C1CC(C(=O)Nc2ccc(C(=O)N3CCOCC3)cc2)C2(CCCCC2)O1 (stereo not drawn),1,-5,26,-7,1.1,2
CC(C)n1c(/C=C/c2ccccc2)nc2ccccc21,nt,nt,-9,nt,nt,nt
COc1ccc(Cn2c3nc4ccccc4nc3c3c(=O)n(Cc4ccco4)c(C)nc32)cc1,1,nt,nt,26,0.7,0
CCC(=O)Oc1ccc(C2N(C(=O)CC)CCN2S(=O)(=O)c2ccc(C)cc2)cc1OC (stereo not drawn),0.8,-6,nt,32,0.7,20
CC(=O)N1CCc2cc(Br)cc(S(=O)(=O)NCCCN3CCC(C)CC3)c21,1,2,1,-3,1,-1
CC1CCN(S(=O)(=O)c2cccc(C(=O)NCc3ccco3)c2)CC1,nt,0,13,nt,nt,nt
SMILES,CYP2C19 act,F-actin modifier,E-sel TNF inh,CYP2C9 inhib,CYP2C9 act,CYP2C19 inh
COC(=O)C1CCN(S(=O)(=O)c2ccc(OC)cc2)CC1,0.1,nt,23,-33,1.3,89*
O=C(CSc1ncnc2sc(-c3ccccc3)cc12)NC1CCS(=O)(=O)C1 (stereo not drawn),nt,nt,-16,nt,nt,nt
CCCCCn1c(=NC(C)=O)c(C#N)cc2c(=O)n3ccccc3nc21,0.7,8,9,10,0.9,28
Cc1onc(-c2ccccc2Cl)c1C(=O)NCc1nc(-c2ccccc2)no1,0.3,-5,-42,41,0.6,67*
CCOC(=O)c1ccc(S(=O)(=O)n2c(CN3CCCCC3)nc3ccccc32)cc1,1.1,-9,33,4,1,-13
CC(CCc1ccccc1)NC(=O)C1CCN(C(=O)c2sccc2-n2cccc2)CC1 (stereo not drawn),0.3,22,8,78*,0.2,72*
O=C(N/N=C/c1ccc([N+](=O)[O-])o1)c1cc(-c2cccc(Br)c2)nc2ccccc12,0.9,-7,37,56*,0.4,9
